# Source: PubChem BioAssay (several laboratories)
# Hits are enriched below; roughly 1.6% of the tested compounds scored in any of these assays.
# PREPL inh: inhibits the human prolyl oligopeptidase-like enzyme | Q4J6C6 | recombinant PREPL, fluorescence polarization activity-based probe | inhibition, % at 5.96 µM | 320,000 tested, 0.68% active; in the data active means inhibition above about 43%;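 further: 0% = enzyme with DMSO and 100% = wells lacking enzyme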
# Pemphigus Ab inh: blocks pemphigus antibody binding to human desmoglein-3. P32926. DSG3-coupled beads, scFv-anti-DSG3-GFP binding, flow cytometry; stronger effect = lower value. binding (percent of control), % at 10 µM. 310,000 tested, 0.48% active. AID 588358;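 active means binding more than 3 SD below its plate's average and above zero; inconclusive means below that plate limit but binding exactly zero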;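 further: hits lower antibody fragment binding to DSG3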
# GASC-1 inh: inhibitors of human GASC-1 (JMJD2C) demethylase; 330,000 tested, 0.069% active; GST-JMJD2C(1-420) H3K9me3 demethylation, DELFIA europium; inhibition, % at 2.35 µM; Q9H3R0; AID 2099;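 active means more than half of a compound's replicate wells show inhibition beyond 50%, single wells judged on their own value; inconclusive means some, but no more than half, of replicates pass 50% inhibition; inactive means no replicate passes 50% inhibition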;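 further: signal counts dimethyl H3K9 product captured on neutravidin plate; 0% = median of DMSO wells and 100% = 0.3 times that DMSO median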
# Target sequence (Q9H3R0 1-420 limits assumed): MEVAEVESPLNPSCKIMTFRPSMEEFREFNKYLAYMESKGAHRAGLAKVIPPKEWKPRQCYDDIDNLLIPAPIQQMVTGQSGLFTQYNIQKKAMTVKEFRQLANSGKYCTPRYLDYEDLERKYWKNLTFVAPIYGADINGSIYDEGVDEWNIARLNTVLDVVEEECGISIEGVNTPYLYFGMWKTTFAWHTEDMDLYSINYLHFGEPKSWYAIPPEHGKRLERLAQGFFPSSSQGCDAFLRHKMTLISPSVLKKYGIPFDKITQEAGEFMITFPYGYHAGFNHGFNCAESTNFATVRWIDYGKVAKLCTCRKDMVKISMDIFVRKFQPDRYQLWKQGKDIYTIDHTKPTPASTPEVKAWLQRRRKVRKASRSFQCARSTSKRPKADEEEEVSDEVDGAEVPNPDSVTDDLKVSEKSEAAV
# VLA-4 inh: inhibition in a human VLA-4 binding assay; 330,000 tested, 0.2% active; inhibition, % (about 7 µM as worked out from the volumes in the protocol); VLA-4 expressing cells, ligand binding flow cytometry; P13612; AID 2557; in the data active means inhibition above about 50%
# GRK2 inh: human GRK2 inhibition via aptamer displacement; 330,000 tested, 0.59% active; bead flow cytometry, FAM-aptamer displacement from GRK2; inhibition of aptamer binding, % at 10 µM;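 active means inhibition of aptamer binding above 40%, roughly 3 SD of noise, on plates passing a quality check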;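 further: median bead fluorescence of bound FAM aptamer so fluorescent compounds give negative values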
# GRK2 inh confirm: human GRK2 inhibition confirmation, cherry pick 1. shares compounds with GRK2 inh. bead-bound GRK2, FAM-aptamer displacement, flow cytometry. aptamer displacement, % at 10 µM. 2,000 tested, 4% active. AID 504451;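 active means aptamer displacement above 40%, near three times the noise of non-fluorescent compounds, on plates passing quality checks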;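 further: negative values mostly reflect intrinsic compound fluorescence rather than true enhancement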
# Aptamer quench 1: fluorescent aptamer quenching in GRK2 counter-screen dose response; shares compounds with GRK2 inh; fluorescence change (kMESF span), kMESF (test concentration not listed); Fluorescent RNA aptamer beads, flow cytometry; stronger effect = higher value; 110 tested, under 10 active;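 active means compounds whose bead fluorescence drops by more than 37 kMESF across the dose range, marking them as dye quenchers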
# FAM quench CP1: counter-screen for GRK2 aptamer inhibitors: fluorescent aptamer quenchers; 2,000 tested, under 10 active; shares compounds with GRK2 inh; fluorescence response (% of DMSO), % at 10 µM; Carboxyfluorescein RNA aptamer on beads, flow cytometry quenching; stronger effect = lower value;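 active means compounds that quench the bead-bound fluorescent RNA probe, cutting fluorescence to under half of the solvent control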;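 further: counterscreen run without GRK2 so only probe quenching by compound is measured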
# GRK2 confirm 2: human GRK2 inhibition confirmation, cherry pick 2 | bead-bound GRK2, FAM-aptamer displacement, flow cytometry | shares compounds with GRK2 inh | inhibition of aptamer binding, % at 10 µM | 360 tested, under 10 active | AID 504782;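 active means inhibition of aptamer binding above 40%, about triple the noise seen with nonglowing compounds, on plates passing quality control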;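 further: negative values mostly come from compounds that fluoresce themselves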
# FAM quench CP2: quenches fluorescent RNA aptamer, GRK2 hit artifact; carboxyfluorescein RNA aptamer beads, flow cytometry quenching; stronger effect = lower value; fluorescence response vs DMSO, % at 10 µM; 360 tested, under 10 active; shares compounds with GRK2 inh; AID 588494;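 active means response vs DMSO under 50%, meaning signal dropped by over half, treated as fluorescence quencher; inconclusive means no clear call, values can overlap the other calls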;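 further: labelled aptamer on streptavidin beads without GRK2 as a quench counter-screen; 100% = bead fluorescence of DMSO wells and lower means quenching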
# FAM quench DR: quenches fluorescent RNA aptamer, GRK2 hit artifact; shares compounds with GRK2 inh; Bead-bound FAM RNA aptamer fluorescence quenching, flow cytometry; stronger effect = lower value; fluorescence ratio to DMSO, % at 11.1 µM; 35 tested, under 10 active;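 active means compounds that dim the fluorescent label, raw bead signal shifting by over 33 units between lowest and highest dose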
# Starred values were filed as active, the others as inactive; ? = inconclusive; . = no result given.
SMILES,PREPL inh,Pemphigus Ab inh,GASC-1 inh,VLA-4 inh,GRK2 inh,GRK2 inh confirm,FAM quench CP1,others
CC(O/N=C(\N)c1ccccc1)C(=O)Nc1cccc(C(F)(F)F)c1 (stereo not drawn),1.1,104.7,-5.5,12.8,1.0,.,.,
CS(=O)(=O)N1CCN(c2ccc([N+](=O)[O-])c(NCc3ccccc3)c2)CC1,4.4,.,-9.3,8.1,0.0,.,.,
Cc1ccc(C)c(N2N=C(C(=O)N(CC(C)C)c3c(N)n(Cc4ccccc4)c(=O)[nH]c3=O)CCC2=O)c1,13.4,108.6,4.0,3.3,1.0,0.2,103.8,
Cc1cccc(Cl)c1NNC(=O)Nc1c([N+](=O)[O-])c(C)nn1C,24.8,109.9,-6.5,-7.8,44.0*,0.0,99.9,
COc1ccc(/C=C/CN2CCN(CCc3ccccc3)C(CCO)C2)cc1 (stereo not drawn),14.7,.,13.6,5.6,90.0*,-9.1,100.4,
Cc1sc2nc(SCC(=O)NCc3ccco3)[nH]c(=O)c2c1C,-3.7,106.7,.,33.6,1.0,.,.,GRK2 confirm 2=-13.3;FAM quench CP2=102.0
CN(C)CCCN(C(=O)CCSc1ccccc1)c1nc2cc3c(cc2s1)OCO3,-29.3,107.3,-10.7,4.5,68.0*,-9.5,101.5,
CC(=O)c1c(C)[nH]c(C(=O)OCC(=O)NC(C)c2ccccc2)c1C (stereo not drawn),.,106.7,.,.,.,.,.,
COc1ccc(CCNC(=O)C(=O)NCC2OCCN2S(=O)(=O)c2cc(F)ccc2F)cc1OC (stereo not drawn),-5.3,102.8,64.0,6.5,78.0*,-2.9,99.4,
CC(/C=C/c1ccco1)=N\NC(=O)c1cccnc1,15.0,93.8,110.7,25.3,0.0,.,.,
O=C(NC1CCCCC1)c1cc(C2CC2)nn1-c1ccccc1,-6.4,109.4,.,9.4,89.0*,1.2,96.9,
O=[N+]([O-])c1ccccc1S(=O)(=O)N1CCN(c2ccccc2)CC1,2.9,113.7,-4.2,0.0,1.0,.,.,
COc1cc([N+](=O)[O-])ccc1NC(=O)NCCCN1CCCC1=O,-3.4,.,1.3,-3.6,2.0,.,.,
COCCCn1c(SCC(=O)NCc2ccco2)nc2sc3c(c2c1=O)CCC3,16.3,100.8,36.2,-1.6,3.0,.,.,GRK2 confirm 2=12.9;FAM quench CP2=100.0
NC(=O)c1ccsc1NC(=O)COC(=O)c1ccc([N+](=O)[O-])o1,20.6,100.7,2.7,5.5,80.0*,-2.6,98.8,
C=C(C)C(=O)Nc1cccc(C2=NOC3(C2)C[C@H](C(N)=O)N(C(=O)c2ccccc2)C3)c1 (stereo partly drawn),-3.4,103.9,-16.3,6.4,48.0*,20.1,118.7,Aptamer quench 1=4.2
COc1ccccc1CNC(=O)[C@@H](NC(=O)C1CCN(C(=O)[C@@H]2CCCN2)CC1)C(C)C,-6.2,101.8,.,-13.6,0.0,.,.,
Clc1cccc(CN2CCSCC2)c1,6.0,100.9,-9.8,8.9,99.0*,34.3,101.8,
COC(=O)C(Cc1ccc(O)cc1)NC(=O)C(C)NC(=O)c1ccc(C(C)(C)C)cc1 (stereo not drawn),6.9,99.8,65.8,3.8,0.0,.,.,
CCN(CC(=O)Nc1c(F)cccc1F)C(=O)c1cc2ccccc2oc1=O,12.9,98.4,6.9,-2.8,100.0*,1.4,102.9,
COc1ccc(/C=C/C(=O)NC(=S)N2CCSCC2)cc1,-1.0,103.9,-26.2,-239.4,2.0,.,.,
O=C1NC(=O)/C(=C\c2ccc(O)cc2O)S1,5.3,98.9,6.6,-0.7,76.0*,2.9,101.5,
CC1CC(C)CN(C(=O)c2cn(C)c3ccc(S(=O)(=O)N(C)C)cc3c2=O)C1 (stereo not drawn),-4.3,104.3,-7.1,10.2,86.0*,1.2,102.8,
O=C(Nc1cccc(Cl)c1)c1cnc[nH]1,1.8,107.8,5.7,8.0,58.0*,3.5,92.2,
C=C(C)C(=O)Nc1cccc(C2=NOC3(C2)C[C@@H](C(N)=O)N(C(=O)C(=C)C)C3)c1 (stereo partly drawn),-6.7,96.7,9.3,-5.7,75.0*,43.2*,101.2,Aptamer quench 1=-0.7
SMILES,PREPL inh,Pemphigus Ab inh,GASC-1 inh,VLA-4 inh,GRK2 inh,GRK2 inh confirm,FAM quench CP1,others
COc1ccc(/C=C2/C(=O)N(c3nc4ccccc4s3)N=C2CSc2ccc(Cl)cc2)cc1,1.4,62.0,21.5,38.3,4.0,.,.,
Cc1c(Cl)cccc1NC(=O)CCN1C(=O)C2CC=CCC2C1=O (stereo not drawn),3.0,.,-8.8,1.5,3.0,.,.,
O=C(C[n+]1ccc(C(=O)c2ccccc2)cc1)Nc1ccccc1OC(F)F,12.2,118.0,3.1,1.7,28.0,.,.,
Cc1cc(C)nc(N/N=C/c2cc(C)n(CC(F)(F)F)c2C)n1,8.8,105.1,2.5,19.2,0.0,.,.,
O=C(O)C1CC(=O)N(c2ccc3c(c2)OCCO3)C1 (stereo not drawn),4.9,102.5,.,-13.6,61.0*,40.2*,96.8,Aptamer quench 1=-11.5;FAM quench DR=101.0
COc1ccc(Cn2nnc3c(=O)[nH]c(C(=O)NCCc4ccc(F)cc4)nc32)cc1OC,5.5,107.0,-6.5,0.0,5.0,.,.,
O=C(CCC(=O)Nc1ccccc1)N/N=C/c1ccncc1,7.8,102.2,-2.4,-13.4,2.0,.,.,
CCOC(=O)CCNCc1ccc(F)cc1,6.3,.,-16.0,0.5,1.0,.,.,
CC1(C)CC(=O)C(Sc2ccc(Br)cc2)=C(O)C1,4.7,113.7,-2.7,-5.6,0.0,.,.,
N#Cc1ccccc1S(=O)(=O)N1CCN(CC(O)COc2ccccc2F)CC1 (stereo not drawn),11.1,98.6,17.7,3.4,54.0*,-0.6,100.6,
CCOc1ccccc1CN1CCN(C/C=C/c2ccc(OC)cc2)CC1CCO (stereo not drawn),30.6,100.5,0.7,-4.9,3.0,.,.,
Cc1ccc(C(=O)NC(=C(Cl)Cl)S(=O)(=O)c2ccc(C)cc2)cc1,2.1,100.8,7.1,4.3,0.0,.,.,
c1ccc(CCC2CCCCN2Cc2cn[nH]c2-c2cc3ccccc3o2)nc1 (stereo not drawn),9.8,107.6,-10.4,-4.7,0.0,.,.,
O=C1NC[C@@H](Cc2cccc3ccccc23)N(CCC23CC4CC(CC(C4)C2)C3)C1=O,-13.2,103.3,14.2,1.7,2.0,.,.,
